Data taken from PubChem BioAssay (Tox21).
Results filed as inconclusive are left out. Calls of active or inactive are those of the source. Calls come from the whole dose curve; as a rule, active = well fitted cell-killing curve with a large enough effect in the repeat runs; inconclusive = weak or mixed curves; inactive = flat fitted curve, though single readings scatter.

Experiment: qHTS RealTime-Glo MT Cell Viability Assay in HepG2 cells - 32 hour (AID 1224877); note: nearly all actives have a fitted effect of over 55% in size
Conditions: RealTime-Glo luminescence; series mostly up to 76.8 µM; activity change, negative = cytotoxic: at the top concentration
Excerpt: U.S. Tox21 Program National Center for Advancing Translational Sciences [NCATS] NIH Chemical Genomics Center [NCGC] U.S. Environmental Protection Agency [EPA] National Institutes of Environmental Health Sciences [NIEHS] National Toxicology Program [NTP] U.S. Food and Drug Administration [FDA] Tox21 Assay Overview: Measure of cell viability is critical in the cell-base assay. Analysis of cell viability is necessary for the characterization of cell responses to cytotoxic drugs and environmental stress. A RealTime-Glo MT Cell Viability Assay to monitor cell viability in real time of continues cell culture during 40 hours of compound treatment was used to screen Tox21 10K library compounds in HepG2 cells. The RealTime-Glo MT Cell Viability Assay is a nonlytic, homogeneous, bioluminescent method to measure cell viability in real time using a simple, plate-based method. The assay involves adding NanoLuc luciferase and a cell-permeant prosubstrate to cells in culture. Viable cells reduce the proprietary prosubstrate to generate a substrate for NanoLuc luciferase. This substrate diffuses from cells into the surrounding culture medium, where it is rapidly used by the NanoLuc Enzyme to produce a luminescent signal. The signal correlates with the number of viable cells, making the assay well suited for cytotoxicity studies.
Tox21 Assay Protocol Summary: The mixture of HepG2 cell suspension and reagents were dispensed at 600cells/6 ul/well in 1536-well tissue culture treated black solid bottom plates using a Multidrop dispenser. After the assay plates were incubated at a 37 C/5% CO2 incubator for 5 hours, 23 nL of compounds dissolved in DMSO, positive and negative controls was transferred to the assay plate by a pintool work station. The plates were incubated at 37 C for 40 hours. The luminescence intensity were measured at 0h, 8h, 16h, 24h, 32h and 40h time points using ViewLux plate reader during compound treatment.
% is set by controls: 0 for no effect and ±100 for the full control effect; potency is the fitted concentration of half-maximal effect.

| SMILES | activity change, negative = cytotoxic | Potency |
| --- | --- | --- |
| CC1(C)CC/C(=C/c2ccc(Cl)cc2)C1(O)Cn1cncn1 (stereo not given) | 9.44% (inactive) |  |
| CC(C)(C)c1ccc(CSc2cnn(C(C)(C)C)c(=O)c2Cl)cc1 | -24% (inactive) |  |
| CC(=O)[O-].CC(=O)[O-].[Hg+2] |  | 2.19 µM (active) |
| CCOP(=S)(OCC)SCS(=O)(=O)CC | -5.09% (inactive) |  |
| COP(N)(=S)OC | 1.5% (inactive) |  |
| O=[N+]([O-])c1cc(Cl)ccc1Cl | 10.9% (inactive) |  |
| O=C1c2ccccc2C(=O)C1C(=O)C(c1ccccc1)c1ccc(Cl)cc1 (stereo not given) | -18.5% (inactive) |  |
| Clc1ccc(COC(Cn2ccnc2)c2ccc(Cl)cc2Cl)cc1 (stereo not given) |  | 48.8 µM (active) |
| ClC(Cl)=C(Cl)Cl | 0.327% (inactive) |  |
| C[C@]12CC[C@H](O)C[C@H]1CC[C@@H]1[C@@H]2C[C@@H](O)[C@]2(C)[C@@H](C3=CC(=O)OC3)CC[C@]12O | -4.01% (inactive) |  |
| CN(C)CCc1c[nH]c2ccc(O)cc12 | -1.25% (inactive) |  |
| CC(C)N1C(=O)N(c2ccccc2)CSC1=NC(C)(C)C | -12.9% (inactive) |  |
| Oc1c(Br)c(Br)c(Br)c(Br)c1Br | -6.32% (inactive) |  |
| O=C1C=CC(=O)c2ccccc21 |  | 24.5 µM (active) |
| CC(=O)[O-].[Tl+] | -3.04% (inactive) |  |
| Oc1ccc(C(=C(Cl)Cl)c2ccc(O)cc2)cc1 | -4.64% (inactive) |  |
| COc1ccc(/C(=C/C(=O)N2CCOCC2)c2ccc(Cl)cc2)cc1OC | -7.25% (inactive) |  |
| Clc1ccc(C(c2ccccc2Cl)C(Cl)(Cl)Cl)cc1 (stereo not given) |  | inactive |
| Cc1c(Cl)c(=O)oc2cc(OP(=O)(OCCCl)OCCCl)ccc12 | -17.4% [at 35.3 µM] (inactive) |  |
| O=C1NCN(c2ccccc2)C12CCN(CC1COc3ccccc3O1)CC2 (stereo not given) | 0.405% [at 35.3 µM] (inactive) |  |

| SMILES | activity change, negative = cytotoxic | Potency |
| --- | --- | --- |
| Nc1ccccc1C(=O)Oc1ccc2ccccc2c1 | -5.82% (inactive) |  |
| CC(C)(O)c1cnn2c(-c3ccc(F)c(-c4c(F)cccc4C#N)c3)cnc2n1 | -10.8% (inactive) |  |
| CC(=O)/C=C/c1ccc2c(c1)OCO2 | -9.48% (inactive) |  |
| CC(=O)OC1(c2ccccc2)CCN(CCc2ccccc2)CC1 | -19.1% (inactive) |  |
| CCCCN(CCCC)C(=S)[S-].CCCCN(CCCC)C(=S)[S-].[Zn+2] |  | 24.5 µM (active) |
| C=CC(=O)OCCCCOC(=O)C=C |  | 49 µM (active) |
| CCOP(=S)(OCC)OC(Cl)C(Cl)(Cl)Cl (stereo not given) | -0.831% (inactive) |  |
| CCCCOP(=O)(CCCC)OCCCC | 3.95% (inactive) |  |
| O=c1[nH]c2ccccc2n1CCCN1CCC(n2c(=O)[nH]c3cc(Cl)ccc32)CC1 | -17.8% [at 35.3 µM] (inactive) |  |
| Clc1ccc(-c2ccc(Cl)c(Cl)c2Cl)c(Cl)c1Cl | 2.53% (inactive) |  |
| Nc1ccc([N+](=O)[O-])cc1Cl | -2.34% (inactive) |  |
| CCOc1cc(C(C)(C)C)ccc1C1COC(c2c(F)cccc2F)=N1 (stereo not given) | -12.7% [at 35.3 µM] (inactive) |  |
| BrCBr | 0.797% (inactive) |  |
| COP(=O)(CCC(=O)NCO)OC | 3.27% (inactive) |  |
| C[C@@H]1O[C@@H](O[C@@H]2C=C3CC[C@@H]4[C@H](CC[C@]5(C)[C@@H](c6ccc(=O)oc6)CC[C@]45O)[C@@]3(C)CC2)[C@H](O)[C@H](O)[C@H]1O | -19% [at 35.3 µM] (inactive) |  |
| CCc1cc(C)cc(CC)c1-c1c(OC(=O)C(C)(C)C)n2n(c1=O)CCOCC2 | -6.19% (inactive) |  |
| CCSC(C)CC1CC(=O)C(/C(CC)=N/OC/C=C/Cl)=C(O)C1 (stereo not given) | -8.28% [at 35.3 µM] (inactive) |  |
| COC(=O)N(C(=O)N1COC2(C(=O)OC)Cc3cc(Cl)ccc3C2=N1)c1ccc(OC(F)(F)F)cc1 (stereo not given) | -3% [at 35.3 µM] (inactive) |  |
| CC(C)CCCCCCCOP(=O)(Oc1ccccc1)Oc1ccccc1 | -18.5% (inactive) |  |
| CC(C)OS(C)(=O)=O | 0.755% (inactive) |  |
